GAA inh = inhibitors of human lysosomal alpha-glucosidase; P10253; purified human GAA, 4-MU-alpha-glucoside fluorescence; Potency, µM (series often up to 76.9 µM), actives largely listed as inhibitors; hit rate 0.005% among 200,000; AID 1466
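Fluorescence at Ex 365/Em 440 nm from 4-methylumbelliferone reported enzyme activity after 20 min at room temperature. Reactions used 4 nM enzyme and 400 uM substrate at pH 5.0; curves fitted with the Hill equation.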
GAA spleen mod = inhibitors or activators of human alpha-glucosidase in spleen homogenate | P10253 | human spleen homogenate, 4-MU-alpha-glucoside fluorescence | Potency, µM (top dose mostly 79.9 µM), actives largely listed as inhibitors | hit rate 0.006% among 240,000
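Compounds were titrated against alpha-glucosidase in spleen homogenate at pH 5.0, with 1 mM 4-methylumbelliferyl substrate for 40 min at 37 C. Reactions were quenched with pH 10 NaOH/glycine and fluorescence measured.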
GLA inh pH 4.5 = inhibitors of human alpha-galactosidase A at pH 4.5; P06280; purified enzyme, 4-MU-alpha-Gal fluorescence, pH 4.5; activity change, negative = inhibition, % at 105 µM; 230,000 tested, under 10 active; AID 1467
Target sequence (P06280 whole entry, looked up): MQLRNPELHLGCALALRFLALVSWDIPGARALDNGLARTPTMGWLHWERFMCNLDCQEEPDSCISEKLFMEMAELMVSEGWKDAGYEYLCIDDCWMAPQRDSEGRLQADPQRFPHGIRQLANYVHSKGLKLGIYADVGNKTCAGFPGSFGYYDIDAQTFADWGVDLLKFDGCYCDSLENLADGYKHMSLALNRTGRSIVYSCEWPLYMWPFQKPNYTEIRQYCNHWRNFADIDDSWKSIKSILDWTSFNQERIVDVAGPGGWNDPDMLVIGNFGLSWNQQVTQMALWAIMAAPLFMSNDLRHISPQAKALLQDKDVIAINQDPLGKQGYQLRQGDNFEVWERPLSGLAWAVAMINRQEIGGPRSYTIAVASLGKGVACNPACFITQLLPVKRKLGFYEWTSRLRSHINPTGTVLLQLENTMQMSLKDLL
N370S GC mod = inhibits or activates N370S mutant glucocerebrosidase | P04062 | N370S GC spleen homogenate, 4MU-glucoside fluorescence | Potency, µM (top dose mostly 59.4 µM), usual class: inhibitors | hit rate 0.092% among 330,000
GAA glycogen = alters human alpha-glucosidase cleavage of glycogen; P10253; recombinant GAA, glycogen substrate, Amplex Red glucose oxidase fluorescence; Potency, µM (doses to about 76.4 µM), actives largely listed as inhibitors; hit rate 0.38% among 300,000;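 further: the screen sought inhibitors and activators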
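Recombinant enzyme (4 nM final) with compounds titrated up to 77 uM and bovine liver glycogen (30 ug) in citrate pH 5.0, 0.01% Tween-20, 37 C 40 min. Released glucose detected by Amplex Red/glucose oxidase (Ex 573/Em 610); AC50 from Hill fits.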
aGal spleen mod = inhibitors or activators of human alpha-galactosidase in spleen homogenate | P06280 | human spleen homogenate, 4MU-alpha-Gal fluorescence, 40 min | Potency, µM (series often up to 80 µM), usual class: inhibitors | hit rate 0.008% among 240,000 | AID 2107
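Inhibition or activation of alpha-galactosidase in human spleen homogenate is scored by 4-MU fluorescence after 40 min at 37C, pH 5.0, with 1 mM substrate. AC50s come from concentration-response fitted to the Hill equation.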
Each line names hits and unclear results; the compound was inactive in the other large screens; ! = a repeat was not active. Only some compounds are listed: those with a hit (about 0.43% of all), similar ones and a draw of the others. The call rests on the fitted dose curve; in most records, active means well fitted curve in the direction sought with a large enough effect; inconclusive means small, poorly fitted or top-dose-only effect, or another doubt; inactive means no such curve, though single readings can be large; an effect the other way counts as inactive or inconclusive.

CCOc1ccc(-c2nc3ccc(-c4nc5ccc(N6CCN(C)CC6)cc5[nH]4)cc3[nH]2)cc1	aGal spleen mod inconclusive (no result: GAA inh, GLA inh pH 4.5, GAA glycogen)
C[C@]12CC[C@@H]3c4cc(O)c(O)cc4CC[C@H]3[C@@H]1CC[C@@H]2O	GAA glycogen 3.14µM
Clc1nc(Cl)nc(Cl)n1	none (no result: GAA inh, GLA inh pH 4.5, GAA glycogen)
C[C@]12CC[C@H]3[C@@H](CCC4=CC(=O)CC[C@@H]43)[C@@H]1CC[C@@H]2O	N370S GC mod inconclusive (no result: GAA inh, GAA glycogen)
O=c1c2ccccc2[se]n1-c1ccccc1	N370S GC mod 22.4µM!
CNC(=O)Oc1cccc2ccccc12	GAA glycogen 35.5µM (no result: GAA inh)
C[C@]12CC[C@@H]3c4ccc(O)c(O)c4CC[C@H]3[C@@H]1CC[C@@H]2O	GAA glycogen 8.84µM
N#Cc1c(/N=C/c2c(O)n(Cc3ccco3)c(=O)[nH]c2=O)sc2c1CCCC2	GAA glycogen 14µM
O=C1CC(N(O)c2ccccc2)C(=O)N1Cc1ccccc1 (stereo unspecified)	GAA glycogen 31.6µM
COc1ccc2c(c1)c(CCN1CCOCC1)c(C)n2C(=O)c1cccc(Cl)c1Cl	N370S GC mod 12.6µM (no result: GAA inh, GAA glycogen)
CC12CCCCC1N(O)CN2O (stereo unspecified)	GAA glycogen 17.8µM
CCOC(=O)c1c(C)n(CCN2CCN(C)CC2)c2ccc(OC)cc12	none
ON1C2CCCCC2N(O)C1c1ccccc1F (stereo unspecified)	GAA glycogen 8.84µM
O=C(Nc1ccc(COc2ccccc2)cc1)Oc1ccccc1N1CCOCC1	GAA glycogen 3.98µM
CCOC(=O)C1(CCOc2ccccc2)CCN(Cc2cnc(SC)nc2)CC1	N370S GC mod 20µM
CC(=O)[O-].CC(=O)[O-].O.O.O.[Pb+2]	none (no result: GAA inh, GLA inh pH 4.5, GAA glycogen)
NC1CCCC[C@@H]1N (stereo partly specified)	none (no result: GAA inh, GLA inh pH 4.5, GAA glycogen)
O=c1cc(-c2ccc(O)c(O)c2)oc2c(C3O[C@H](CO)[C@@H](O)[C@H](O)[C@H]3O)c(O)cc(O)c12 (stereo partly specified)	GAA inh inconclusive, GAA glycogen 4.47µM
CN1C(=O)C(Cc2ccc3c(c2)OCO3)C(=O)N(C)C1=O	GAA glycogen 39.8µM (no result: N370S GC mod)
CCCSC(=O)Cl	none (no result: GAA inh, GLA inh pH 4.5, GAA glycogen)
Oc1ccc(CC2CC3CCN2CC3)cc1O (stereo unspecified)	GAA glycogen 3.52µM
CCCC/C(C)=C/[C@@H](NP(=O)(c1ccccc1)c1ccccc1)c1ccccc1	GAA inh inconclusive, GAA glycogen 1.26µM
CC(=O)Oc1c2c(c(CC=C(C)C)c3c1C(=O)C1=CC4CC5C(C)(C)OC(C/C=C(\C)C(=O)O)(C4=O)[C@]15O3)OC(C)(CCC=C(C)C)C=C2 (stereo partly specified)	none (no result: GAA inh, GAA glycogen)
CN1CCN(c2ccc(NC(=O)Oc3ccccc3)cc2)CC1	GAA glycogen inconclusive
O=C1CC(c2cccnc2)=NN1c1ccccc1	none
[CH3][Hg][Cl]	none (no result: GAA inh, GLA inh pH 4.5, GAA glycogen)
O=C1C=CC(=O)C(Cl)=C1	none (no result: GAA inh, GAA glycogen)
O=C1CC(NC(=O)C(F)(F)F)=NN1c1ccccc1	GAA glycogen 17.8µM
Cc1cc(/C=C2\C(=O)NC(=O)N(c3ccc(F)cc3)C2=O)c(C)n1-c1ccc(C(=O)O)cc1	GAA inh 28.2µM, GAA glycogen inconclusive (no result: N370S GC mod)
Cc1cc2c(s1)Nc1ccccc1N=C2N1CCN(C)CC1	GAA glycogen 5.62µM
CN1C(=O)C(Cc2ccsc2)C(=O)N(C)C1=O	none
CC(C)CON=O	none (no result: GAA inh, GLA inh pH 4.5, GAA glycogen)
Oc1ccc(C[C@H]2NCCc3cc(O)c(O)cc32)cc1O	GAA glycogen inconclusive (no result: GAA inh, GAA spleen mod, GLA inh pH 4.5, aGal spleen mod)
CCCCC/C=C\C/C=C\C/C=C\C/C=C\CCCC(=O)Nc1ccc(O)cc1	GAA inh inconclusive, GAA glycogen 31.6µM
Clc1ccc(C(c2ccc(Cl)cc2)C(Cl)Cl)cc1	none (no result: GAA inh, GLA inh pH 4.5, GAA glycogen)
CNc1ccc2oc(C[C@@H]3OC4(CC[C@@H]3C)O[C@H]([C@@H](C)C(=O)c3ccc[nH]3)[C@H](C)C[C@H]4C)nc2c1C(=O)O (stereo partly specified)	none (no result: GAA inh, GLA inh pH 4.5, GAA glycogen)
CC1(C)N(O)C2CCCCC2N1O (stereo unspecified)	none
Cc1ccc(N2C(=O)NC(=O)/C(=C\c3cc(C)n(-c4ccc(C(=O)O)cc4)c3C)C2=O)cc1	none (no result: GAA inh, GAA spleen mod, GLA inh pH 4.5, aGal spleen mod)

Screening data: PubChem, National Center for Advancing Translational Sciences (NCATS)
